# Reference: PubChem BioAssay
# A number with no mark means an inactive call. For some assays here: Entries with a potency or affinity are not part of this list. Calls of active or inactive are those of the source. Unless noted, how the calls were made is not given here.
# How the values were obtained:
# [1] = antimalarial activity against Dd2 strain (AID 2302;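 active means growth inhibition above 50% at the single 2 µM test dose, taken to imply half-maximal potency below 2 µM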;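 further: 0% = DMSO untreated growth and 100% = chloroquine plus artemisinin killed control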); conditions: P. falciparum Dd2 in RBCs, LDH growth readout, 72 h; at 2 µM; hits give high values
# [2] = human hepatoma cell viability loss – ATP luminescence, cytotoxicity control for P. falciparum antimalarial project, primary screen (AID 2303;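 active means inhibition above 50%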;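 further: 0% = DMSO wells and 100% = digitonin-killed cells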); conditions: HepG2 viability, 24-48 h, at 10 µM, hits give high values
# [3] = biological target: L-lactate dehydrogenase (Plasmodium falciparum (isolate CDC / Honduras)) (UniProt Q27743); assay: PfLDH activity inhibition – cell lysate, 3D7 strain, counter-screen for P. falciparum growth inhibition project (AID 2304);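 further: 0% = vehicle and 100% = reference inhibitor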; conditions: P. falciparum 3D7 crude extract, LDH APAD/NBT absorbance; at 2 µM; hits give high values
# Sequence of L-lactate dehydrogenase (Plasmodium falciparum (isolate CDC / Honduras)) (Q27743 whole entry, looked up): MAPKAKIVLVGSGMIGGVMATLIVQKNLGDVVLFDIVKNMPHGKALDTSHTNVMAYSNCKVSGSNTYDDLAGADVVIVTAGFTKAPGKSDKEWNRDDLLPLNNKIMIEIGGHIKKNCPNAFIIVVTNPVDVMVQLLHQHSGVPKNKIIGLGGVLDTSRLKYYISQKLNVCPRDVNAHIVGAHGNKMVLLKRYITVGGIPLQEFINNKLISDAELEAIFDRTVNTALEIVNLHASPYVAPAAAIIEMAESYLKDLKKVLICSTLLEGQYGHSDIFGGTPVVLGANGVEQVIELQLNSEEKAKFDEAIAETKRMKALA
# [4] = inhibition of 3D7 malaria parasite growth – strain 3D7 (AID 2306);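 further: 0% = DMSO wells and 100% = chloroquine plus artemisinin control wells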; conditions: P. falciparum 3D7 erythrocytic growth, LDH absorbance, 72 h; at 2 µM; hits give high values
# [5] = biological target: Calcium-dependent protein kinase 1 (Plasmodium falciparum (isolate 3D7)) (UniProt P62344); assay: PfCDPK1 kinase inhibitors, biochemical, TCAMS library (AID 1159585; cut-off not given, nearly all actives have IC50 up to about 0.98 µM;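 further: inhibitors leave more ATP so luminescence rises with inhibition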); conditions: recombinant PfCDPK1, Kinase-Glo ATP depletion luminescence
# Sequence of Calcium-dependent protein kinase 1 (Plasmodium falciparum (isolate 3D7)) (P62344 whole entry, looked up): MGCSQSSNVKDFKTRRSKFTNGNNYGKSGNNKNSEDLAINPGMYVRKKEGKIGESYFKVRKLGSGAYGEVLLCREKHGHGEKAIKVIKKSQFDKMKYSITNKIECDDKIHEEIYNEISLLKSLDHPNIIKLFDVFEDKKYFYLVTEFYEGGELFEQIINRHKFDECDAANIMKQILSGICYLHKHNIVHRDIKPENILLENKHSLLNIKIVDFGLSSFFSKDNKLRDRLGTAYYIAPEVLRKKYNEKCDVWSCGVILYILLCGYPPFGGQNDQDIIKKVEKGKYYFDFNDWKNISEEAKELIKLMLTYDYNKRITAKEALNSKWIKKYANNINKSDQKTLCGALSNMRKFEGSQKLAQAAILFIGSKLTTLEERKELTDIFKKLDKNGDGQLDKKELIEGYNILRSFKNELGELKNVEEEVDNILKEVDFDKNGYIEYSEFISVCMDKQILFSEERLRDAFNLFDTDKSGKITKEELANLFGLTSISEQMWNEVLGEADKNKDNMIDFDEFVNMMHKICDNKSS
# [6] = biological target: Plasmodium falciparum protein kinase 6 (PK6, PF3D7_1337100) (UniProt Q8IDW1); assay: PfPK6 kinase inhibitors, biochemical, TCAMS library (AID 1159586); conditions: recombinant PfPK6, Kinase-Glo ATP depletion luminescence
# Sequence of Plasmodium falciparum protein kinase 6 (PK6, PF3D7_1337100) (Q8IDW1 1-305): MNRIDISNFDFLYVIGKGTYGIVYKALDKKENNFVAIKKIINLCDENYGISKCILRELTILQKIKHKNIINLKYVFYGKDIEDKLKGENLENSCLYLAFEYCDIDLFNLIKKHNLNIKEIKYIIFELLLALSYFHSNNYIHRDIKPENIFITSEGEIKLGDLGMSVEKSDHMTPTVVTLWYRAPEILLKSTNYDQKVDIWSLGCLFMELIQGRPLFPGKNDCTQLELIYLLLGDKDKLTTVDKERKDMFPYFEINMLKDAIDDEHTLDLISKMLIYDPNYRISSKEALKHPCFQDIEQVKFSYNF
# [7] = biological target: Protein kinase 7 (PK7), Plasmodium falciparum 3D7 (PF3D7_0213400) (UniProt Q7YTF7); assay: inhibition of Plasmodium PK7 catalytic activity – biochemical, TCAMS antimalarial set, Kinase-Glo luminescence (AID 1159587); conditions: recombinant PfPK7, Kinase-Glo ATP depletion luminescence
# Sequence of Protein kinase 7 (PK7), Plasmodium falciparum 3D7 (PF3D7_0213400) (Q7YTF7 1-343): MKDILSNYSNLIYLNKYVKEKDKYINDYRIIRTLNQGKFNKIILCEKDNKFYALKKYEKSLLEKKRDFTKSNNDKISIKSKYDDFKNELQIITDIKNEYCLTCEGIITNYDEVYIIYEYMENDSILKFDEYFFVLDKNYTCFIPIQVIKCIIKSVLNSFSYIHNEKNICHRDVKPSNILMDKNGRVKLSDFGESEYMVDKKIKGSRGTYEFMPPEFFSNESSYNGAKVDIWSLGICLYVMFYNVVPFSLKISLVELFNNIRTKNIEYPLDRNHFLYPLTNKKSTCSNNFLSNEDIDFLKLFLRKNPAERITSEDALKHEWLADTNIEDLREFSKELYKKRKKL
# [8] = biological target: Calcium-dependent protein kinase 4 (Plasmodium falciparum (isolate 3D7)) (UniProt Q8IBS5); assay: PfCDPK4 kinase inhibitors, biochemical, TCAMS library (AID 1159588; cut-off not given, nearly all actives have IC50 up to about 0.91 µM); conditions: recombinant PfCDPK4, Kinase-Glo ATP depletion luminescence
# Sequence of Calcium-dependent protein kinase 4 (Plasmodium falciparum (isolate 3D7)) (Q8IBS5 whole entry, looked up): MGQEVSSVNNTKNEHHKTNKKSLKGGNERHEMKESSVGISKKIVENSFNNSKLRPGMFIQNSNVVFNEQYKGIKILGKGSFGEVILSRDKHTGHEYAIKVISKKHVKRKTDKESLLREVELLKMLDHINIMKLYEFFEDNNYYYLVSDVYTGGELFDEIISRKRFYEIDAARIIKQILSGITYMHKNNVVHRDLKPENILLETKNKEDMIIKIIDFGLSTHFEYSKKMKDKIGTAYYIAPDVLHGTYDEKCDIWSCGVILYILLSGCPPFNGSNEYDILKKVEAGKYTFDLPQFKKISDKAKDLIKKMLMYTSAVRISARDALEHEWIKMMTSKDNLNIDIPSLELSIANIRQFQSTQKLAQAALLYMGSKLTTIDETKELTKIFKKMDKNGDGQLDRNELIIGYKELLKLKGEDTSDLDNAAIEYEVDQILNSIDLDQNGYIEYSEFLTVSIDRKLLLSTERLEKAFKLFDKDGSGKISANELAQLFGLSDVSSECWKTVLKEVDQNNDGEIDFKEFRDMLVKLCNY
SMILES,growth inhibition [1],inhibition [2],inhibition [3] [%],growth inhibition [4],outcome [5],outcome [6],outcome [7],outcome [8]
CC(=O)Nc1ccc(CN(Cc2ccc(F)cc2)Cc2cccc(Oc3ccccc3)c2)cc1,82% (active),-8%,6,88% (active),inactive,inactive,inactive,inactive
COc1ccccc1/C=C/C(=O)NC1CCC(CCN2CCc3ccc(-c4cc(C)no4)cc3CC2)CC1 (stereo not given),11%,47%,0,95% (active),inactive,inactive,inactive,inactive
O=C(/C=C/c1ccc(Cl)c(Cl)c1)N1CCC(CN2CCC(c3nc4ccccc4n3CCCO)CC2)CC1,-4%,60% (active),-8,96% (active),inactive,inactive,inactive,inactive
COc1ccc(CNC(=O)c2cnc3cc(-c4c(C)noc4C)ccc3c2Nc2ccccc2C(C)(C)C)cc1,69% (active),9%,0,99% (active),inactive,inactive,inactive,inactive
O=C(/C=C/c1ccc(Cl)c(Cl)c1)NCCCCCN1CCC(NC(=O)Nc2ccc(Oc3ccccc3)cc2)C1 (stereo not given),6%,35%,4,99% (active),inactive,inactive,inactive,inactive
O=C(NCCCCN1CCC(O)(c2ccc(Cl)cc2)CC1)c1ccc(Br)cc1,48%,41%,4,82% (active),inactive,inactive,inactive,inactive
COc1ccc2nccc([C@@H](O)CN3CCC(NCCOc4ccc(F)cc4F)CC3)c2c1,68% (active),13%,-5,101% (active),inactive,inactive,inactive,inactive
CCc1cc(C(=O)c2cccc(C)c2)c(NC(=O)CN2CCN(C(=O)c3ccco3)CC2)s1,85% (active),-13%,-5,91% (active),inactive,inactive,inactive,inactive
CCCNCc1ccc(-c2ccc(CN(CC3CCCO3)C(=O)COc3ccccc3Cl)cc2)nc1 (stereo not given),11%,5%,-3,89% (active),inactive,inactive,inactive,inactive
CCCC(=O)Nc1ccc(OCCCN(Cc2cccc(C(F)(F)F)c2)c2ccc(C#N)c(C(F)(F)F)c2)cc1,89% (active),-12%,-5,90% (active),inactive,inactive,inactive,inactive
O=C(NC1CC1)c1ccc(N2CCC(Cc3ccccc3)CC2)nc1,92% (active),13%,5,95% (active),inactive,inactive,inactive,inactive
O=c1cc(NCCCNCc2ccc(Cl)c(Cl)c2)[nH]c2cc(F)cc(F)c12,94% (active),11%,0,102% (active),inactive,inactive,inactive,inactive
N#Cc1ccc(N2CCN(Cc3cccc(-c4cccc(-c5nc6ccc(F)cc6[nH]5)c4)c3)CC2)nc1,52% (active),26%,3,90% (active),inactive,inactive,inactive,inactive
O=S(=O)(NCCN1CCCC1)c1ccc(-c2cccc(CNCCc3cccs3)c2)cc1,30%,41%,-1,95% (active),inactive,inactive,inactive,inactive
CCOc1c(Cl)cc(Cl)cc1CNCCCNc1nc2ccccc2[nH]1,1%,18%,-7,94% (active),inactive,inactive,inactive,inactive
COc1ccc(NC(=O)/C=C/c2cc(F)cc(C(F)(F)F)c2)cc1OCCN(C(C)C)C(C)C,21%,18%,-3,97% (active),inactive,inactive,inactive,inactive
Cc1ccc(CNC(=O)c2cc3c(=O)n4cccc(C)c4nc3n(CCN3CCOCC3)c2=N)cc1,21%,31%,-6,97% (active),inactive,inactive,inactive,inactive
O=c1cc(NCCCNCc2ccc(C(F)(F)F)s2)[nH]c2ccccc12,68% (active),-11%,2,99% (active),inactive,inactive,inactive,inactive
O=C(Cc1cnc[nH]1)Nc1cccc(-c2ccc(-c3nc4ccc(C(F)(F)F)cc4[nH]3)cc2)c1,99% (active),10%,-1,102% (active),inactive,inactive,inactive,inactive
COCC(C)n1c(C)cc(C(=O)CSc2nnc(Nc3ccccc3)s2)c1C (stereo not given),98% (active),-5%,-6,97% (active),inactive,inactive,inactive,inactive

SMILES,growth inhibition [1],inhibition [2],inhibition [3] [%],growth inhibition [4],outcome [5],outcome [6],outcome [7],outcome [8]
COc1ccc(CCCCN2C(=O)C(c3ccccc3)(c3ccccc3)N=C2N)cc1,95% (active),40%,-2,97% (active),inactive,inactive,inactive,inactive
Cc1cc(N2CCC(NS(=O)(=O)c3ccc(F)cc3)CC2)nc(Nc2cccc(C#N)c2)n1,65% (active),20%,-4,97% (active),inactive,inactive,inactive,inactive
Cc1cc2nc(-c3ccc(/C=C/C(=O)NCc4ccc(Cl)c(Cl)c4)cc3)[nH]c2cc1C,83% (active),32%,-1,98% (active),inactive,inactive,inactive,inactive
CC(CN1CCN(C)CC1)C(=O)Nc1ccc(-c2csc(-c3nc4ccccc4[nH]3)c2)cc1 (stereo not given),26%,15%,-4,93% (active),inactive,inactive,inactive,inactive
O=C(CCCCCNC(=O)c1ccc(O)c(-c2cccc(C(F)(F)F)c2)c1)NCCN1CCCCC1,0%,-5%,4,99% (active),inactive,inactive,inactive,inactive
CC(Cc1ccc(NC(=O)c2ccc(CNCCc3ccccc3)cc2)cc1)NCCc1cccc(Cl)c1 (stereo not given),99% (active),100% (active),0,100% (active),inactive,inactive,inactive,inactive
COc1cccc(CC(=O)N2CCC(n3c(C)nc4ccc(C)cc43)CC2)c1,99% (active),1%,-2,100% (active),inactive,inactive,inactive,inactive
Cc1cc2nc(-c3ccc(SCC(=O)Nc4ccc5c(c4)OCCO5)nc3)[nH]c2cc1C,6%,17%,9,85% (active),inactive,inactive,inactive,inactive
COc1ccc(N2CCN(CCCCNCc3ccc(NC(=O)c4cc(Cl)cc(Cl)c4)cc3)CC2)c(OC)c1,99% (active),39%,0,100% (active),inactive,inactive,inactive,inactive
CN1CCC(N(Cc2ccc(-c3ccc(C(F)(F)F)cc3)cc2)C(=O)Cn2c(SCc3cccc(F)c3F)cc(=O)c3c2CCC3)CC1,83% (active),50% (active),1,89% (active),inactive,inactive,inactive,inactive
CCc1ccc(O)c(-c2cc(C(=O)Nc3cccnc3)[nH]n2)c1,99% (active),-4%,-7,98% (active),inactive,inactive,inactive,inactive
Cc1ccc(S(=O)(=O)c2nc(S(=O)(=O)c3ccccc3)sc2NCC2CCCO2)cc1 (stereo not given),17%,4%,0,88% (active),inactive,inactive,inactive,inactive
O=C(C=Cc1ccc(Cl)c(Cl)c1)NCCCCCN1CCCC(CCCNC(=O)c2cccs2)C1 (stereo not given),0%,24%,1,89% (active),inactive,inactive,inactive,inactive
CC(C)(C)CCOC(=O)N1CCc2c(cc(O)c(O)c2Cl)C(c2ccc(O)cc2)C1 (stereo not given),95% (active),2%,-2,97% (active),inactive,inactive,inactive,inactive
Cn1nc(-c2cccc(CNC3CCc4ccccc43)c2)c2cnc(NC3CCCC3)nc21 (stereo not given),23%,14%,-1,100% (active),inactive,inactive,inactive,inactive
COc1ccc2ncc(F)c(NC(=O)C3CCC(NCc4cc5cc(F)cc(F)c5[nH]4)CC3)c2n1 (stereo not given),15%,18%,2,95% (active),inactive,inactive,inactive,inactive
Cc1cccc2[nH]c(-c3cccc(-c4ccc(NC(=O)Nc5ccc(Cl)cc5)cc4)c3)nc12,96% (active),63% (active),0,100% (active),inactive,inactive,inactive,inactive
CCN(CCCN1CCCCC1)c1cc(C)nc(Nc2ccc(Oc3ccccc3)cc2)n1,99% (active),50% (active),-3,101% (active),inactive,inactive,inactive,inactive
Cc1cc(NC(=O)c2cccs2)ccc1OC1CCN(Cc2ccc(C#N)cc2)CC1,92% (active),34%,4,94% (active),inactive,inactive,inactive,inactive
O=C(Cc1cccnc1)Nc1cccc(-c2cccc(-c3nc4ccc(C(F)(F)F)cc4[nH]3)c2)c1,38%,42%,-7,99% (active),inactive,inactive,inactive,inactive
